# Compound activity as filed in PubChem.
# An excerpt weighted towards active compounds, which were near 17% of everything screened.
# HT1080NT lethal – kills 2HG-producing HT-1080-NT fibrosarcoma cells; HT-1080-NT fibrosarcoma viability, CellTiter-Glo ATP luminescence, 48 h; Potency, µM (top dose mostly 46.1 µM), without a hit: top-dose activity, negative = less viability, hits mostly cytotoxic; hit rate 1.6% among 360,000;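 further: NT is the 2HG producing partner of a matched IDH1 knockdown line; 0% = DMSO-treated cells and -100% = media-only wells without cells; nearly all actives have a fitted effect of over 55% in size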
#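 HT-1080-NT; 750 cells/well; 5% FBS RPMI; 48 h compound, 37 degrees C; CellTiter-Glo luminescence; curve fitting and curve-class assignment.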
# TGFb inhibitor – blocks TGF-b signaling; HepG2 CAGA-GFP TGF-b/SMAD3 reporter, GFP fluorescence, 18 h; TGF-beta stimulated, 500 pg/mL final; Potency, µM (top dose mostly 46.1 µM), for inactives: at the top dose activity, negative = inhibition, actives largely listed as inhibitors; hit rate 1.2% among 410,000; AID 588855; further: on the % scale 0 is the no-effect control and ±100 the full control effect; nearly all actives have a fitted effect of over 65% in size
#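 Inhibition of TGF-beta-driven CAGA-GFP reporter expression in HEPG2 cells is measured by cellular GFP fluorescence after 18 h stimulation with 500 pg/mL recombinant TGF-beta in 1% FBS medium at 37 degrees C.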
# HT1080 IDH1KD tx – HT-1080 IDH1 knockdown cell toxicity (counter line); HT-1080 IDH1 knockdown viability, ATP luminescence, 48 h; Potency, µM (doses to about 46.1 µM), without a hit: at the top dose activity, negative = toxicity, actives largely listed as cytotoxic; hit rate 2% among 360,000; AID 686971;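 further: 0% = DMSO wells and -100% = cell-free medium wells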
#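 IDH1KD HT-1080 cells, 750/well, RPMI + 5% FBS; compound pinned after 2 h settling; 48 h, 37 °C; CellTiter-Glo luminescence; % activity normalised to DMSO and no-cell wells; curves fitted, classed by r2 and efficacy.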
# DT40 TDP1 CPT – DT40-hTDP1 cell growth loss with CPT. chicken DT40 Tdp1-/-;hTDP1 cells + 20 nM CPT, ATP luminescence, 48 h. Potency, µM (doses to about 46.2 µM), without a hit: at the top dose activity change, negative = growth inhibition, actives largely listed as inhibitors. hit rate 12% among 420,000. AID 686979; further: on the % scale 0 is the no-effect control and ±100 the full control effect; nearly all actives have a fitted effect of over 55% in size
#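 Chicken DT40 Tdp1-/- cells stably complemented with human TDP1 were seeded at 400 cells/well in medium containing 20 nM camptothecin, exposed to pin-transferred compounds, and grown at 37 °C for at least 48 hr. Viability was read as ATP luminescence.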
# DT40 TDP1 no CPT – qHTS for Inhibitors of human tyrosyl-DNA phosphodiesterase 1 (TDP1): qHTS in cells in absence of CPT. DT40 Tdp1-/- hTDP1 cells, no CPT, ATP luminescence, 48 h. Potency, µM (highest dose often 46.2 µM), without a hit: at the top dose activity change, negative = growth inhibition, usual class: inhibitors. hit rate 15% among 420,000; further: on the % scale 0 is the no-effect control and ±100 the full control effect; nearly all actives have a fitted effect of over 55% in size
#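 Camptothecin absent (DMSO only). Human TDP1-complemented DT40 knockout cells, 400 cells/well, 37 °C for minimum 48 hr; ATP measured via CellTiter-Glo, 30 min dark incubation, luminescence.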
# HepG2 viability – counter-screen for TGF-b inhibitors: cytotoxicity in HepG2 cells. HepG2 CAGA-GFP viability, ATP luminescence, 18 h. hit rate 0.76% among 410,000. Potency, µM (titrated, usually from 46.1 µM), for inactives: top-dose activity change, negative = cytotoxicity, actives largely listed as cytotoxic. AID 588856
#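 CellTiter-Glo luminescence gave cytotoxicity after 18 hours at 37 degrees C. The cells were HepG2 CAGA-GFP in 1% FBS DMEM, stimulated with 500 pg/mL TGF-beta after compound addition. %Activity was normalised to no-cell wells (complete cell-killing) and DMSO (no toxicity), and curves were fitted and classified.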
# * = called active by the depositor; ? = inconclusive; . = not tested or not shown. The call rests on the fitted dose curve; in most records, active means well fitted curve in the direction sought with a large enough effect; inconclusive means small, poorly fitted or top-dose-only effect, or another doubt; inactive means no such curve, though single readings can be large; an effect the other way counts as inactive or inconclusive. Potency means the concentration at half of the fitted maximal effect.
SMILES,HT1080NT lethal,TGFb inhibitor,HT1080 IDH1KD tx,DT40 TDP1 CPT,DT40 TDP1 no CPT,HepG2 viability
CCC(CC)c1nc(C(N)=O)c2[nH]c(=O)n(-c3ccc(OC)c(OC)c3)c2n1,2%,-1%,0%,-1%,11%,-25%
O=C(Nc1c(-c2ccc(Cl)cc2)[nH][nH]c1=O)c1ccccn1,-1%,-6%,-6%,-10%,-30%,-14%
O=c1c(-c2cc(F)cc(F)c2)nc2cnc(N3CCOCC3)nc2n1C[C@H]1CCCO1,.,.,.,9%,13%,.
CC(C)=CCCC(C)CN1CCC(N2CCC(C(=O)NC(C)C)CC2)CC1 (stereo not drawn),-3%,-18%,-8%,23µM*,16µM*,-24%
Cc1ccc(N2CC(NC(=O)c3cc4ccccc4o3)CC2=O)cc1 (stereo not drawn),.,1%,.,?,?,7%
Cc1ccc(C(=O)N[C@@H](C)CN2C3=NC[C@H](C(C)C)N3C[C@H]2Cc2ccc(O)cc2)cc1Br,-26%,?,-30%,4.6µM*,5.8µM*,-35%
Cc1ccc2[nH]cc(C(=O)CCl)c2c1,16µM*,?,21µM*,2.6µM*,4.1µM*,-105%
Cc1cccc(C)c1NC(=O)c1c(C)nn(-c2ccccc2)c1Cl,-1%,12%,-13%,-7%,-13%,-24%
COc1ccc(C(=O)Nc2sc(C)c(-c3ccccc3)c2C#N)cc1OC,-14%,-35%,?,?,21µM*,-14%
CC1(C)CC(=O)c2cc(C(=O)Nc3ccc(Br)cc3)c(=O)[nH]c2C1,.,1%,.,-19%,-11%,-2%
CC(C)(C)NCC(O)CON=C1c2ccccc2-c2ccccc21 (stereo not drawn),18µM*,?,15µM*,21µM*,?,11µM*
Cn1cccc/c1=N\c1cccc[n+]1C,-11%,-31%,23µM*,1.5µM*,1µM*,-8%
CC(C)=CCCC(C)CN1CCC(N2CCC(C(=O)N3CCOCC3)CC2)CC1 (stereo not drawn),-4%,-7%,-22%,?,?,-18%
CC(C)CN1CCN(Cc2nc(C(C)C)cs2)CC1CCO (stereo not drawn),-5%,-7%,-6%,22%,-3%,-25%
CCOc1ccc(S(=O)(=O)Nc2cccc(C(=O)NCC(c3ccccc3)N(C)C)c2)cc1 (stereo not drawn),-14%,?,-12%,23µM*,18µM*,-9%
CC(C)OCc1cc(CN2CCN(c3cccc(C(F)(F)F)c3)CC2)c(O)c2ncccc12,.,1.6µM*,.,4.6µM*,4.6µM*,-53%
Cc1ccc(C2c3c(oc4ccccc4c3=O)C(=O)N2c2nnc(C)s2)cc1 (stereo not drawn),.,-8%,.,13µM*,21µM*,-2%
O=C(CSc1cccc2cccnc12)N/N=C/c1cccc(O)c1,19%,-14%,1%,?,16µM*,-6%
CC(C)c1ccc(C2=CC(c3cccc(Cl)c3)n3ncnc3N2)cc1 (stereo not drawn),.,-1%,.,?,23µM*,-43%
COc1ccc(NC(=O)c2sc(Cl)nc2-c2ccccc2)cc1,-5%,-19%,-6%,?,?,17%
Cc1ccc(NC(=O)c2c(C)nc3sc(C(=O)NC4CCCC4)c(N)c3c2-c2ccco2)c(C)c1,3%,-15%,7%,2.9µM*,5.2µM*,4%
Cc1ccc2c(c1)[C@H]1[C@H](CO2)[C@H](c2ccccc2)[C@]2(C)C(=O)Nc3cc(F)ccc3C(=O)N12,?,-28%,8.2µM*,?,?,-14%
CCN(CCn1cccn1)C(=O)c1cc(COc2cc(C)ccc2C)on1,-11%,-12%,-17%,18µM*,?,-18%
COc1ccc(CNC(=O)[C@@H](NC(=O)C2CCN(S(=O)(=O)c3ccc(C)cc3)CC2)C(C)C)cc1OC,-1%,10%,0%,?,-15%,2%
CCN(CC)C(=O)[C@H]1CC(CC(=O)NCCN2CCOCC2)C(=O)N2CCc3c([nH]c4ccccc34)[C@]12C (stereo partly drawn),5%,2%,4%,-4%,-6%,9%
SMILES,HT1080NT lethal,TGFb inhibitor,HT1080 IDH1KD tx,DT40 TDP1 CPT,DT40 TDP1 no CPT,HepG2 viability
Cc1ccc(S(=O)(=O)Nc2cccc(C(=O)NC3CCN(Cc4ccccc4)CC3)c2)cc1F,2%,7%,-5%,?,16µM*,-38%
COc1ccc(OC)c(-c2nnc3n(Cc4ccc(C)cc4)c(=O)c4ccccc4n23)c1,.,-1%,.,10µM*,18µM*,-3%
Cn1c(=O)c2c(ncn2Cc2ccccc2)n(C)c1=O,10%,4%,-9%,?,-29%,3%
CCCCn1nnnc1C(c1cc2ccccc2o1)N1CCN(c2ccccc2F)CC1 (stereo not drawn),16%,.,7%,?,?,.
CN(C)CCCN1C(=O)c2cccc3c([N+](=O)[O-])ccc(c23)C1=O,?,?,5.8µM*,2.3µM*,2.3µM*,-94%
CCc1ccc(C(=O)COC(=O)C(NC(=O)C2CCC(C)CC2)C(C)C)cc1 (stereo not drawn),.,-9%,.,-19%,?,-16%
Cc1ccc(C)c(Cn2c3ccccc3c3cnn(CC(=O)NCc4ccccc4)c(=O)c32)c1,.,-25%,.,23µM*,21µM*,2%
Cc1ccc2nc(Cl)c(/C=N/n3c(C)nnc3C)cc2c1,7%,10%,12%,?,21µM*,-11%
COc1ccc(C(=O)C2CCN(C(=O)Nc3ccc(C)cc3)CC2)cc1,-23%,?,-1%,1%,?,-45%
COc1ccc([N+](=O)[O-])cc1NS(=O)(=O)c1ccc(C)cc1,3%,-13%,2%,-17%,?,-1%
Cc1ccc(C(C)C)c(OCCNC(=O)c2cncc(Br)c2)c1,-4%,?,-22%,?,?,-41%
CN1CCN(C(=O)c2cnn(-c3cccc(Cl)c3)c2C2CCN(C(=O)OC(C)(C)C)CC2)CC1,.,?,.,-1%,-22%,-21%
c1ccc(CN2CCN(c3nc(-c4ccccc4)nc4ccccc34)CC2)cc1,5%,5%,5%,?,?,3%
CCCC(=O)N1CCCC(c2nc(-c3cccs3)no2)C1 (stereo not drawn),16%,0%,7%,?,26µM*,-12%
Cc1ccc(N2C(=O)CSC23C(=O)N(CC(=O)NCc2ccccc2)c2ccccc23)cc1C (stereo not drawn),.,-17%,.,?,?,-13%
CCC(=O)N1CCc2cc(CNS(=O)(=O)c3ccccc3F)ccc21,.,1%,.,-25%,3%,-17%
